Bioassay records as filed in PubChem BioAssay.
In the library only some 2.8% were active in any assay of this set; here they are far more common.
SNCA expr inhib: reduces expression of the alpha-synuclein gene | AID 1671194 | Potency, µM (titrated, usually from 57.2 µM), for inactives: at the top dose activity change, negative = inhibition, most hits filed as inhibitors | 0.17% of 140,000 active | HEK-293 SNCA-luciferase knock-in, luminescence, 24 h;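 further: potency means the concentration at half of the fitted maximal effect; plate controls were DMSO cells for no effect and cell-free wells for full effect; nearly all actives have a fitted effect of over 45% in size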
KDM5B inh: blocks human KDM5B histone demethylase activity; AID 1347165; KDM5B demethylase, FDH-coupled NADH fluorescence (FDH is formaldehyde dehydrogenase); Potency, µM (series often up to 57.7 µM), usual class: inhibitors; 2.6% of 220,000 active; Q9UGL1; further: potency means the concentration at half of the fitted maximal effect; 0% is about no effect; nearly all actives have a fitted effect of over 70% in size
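Inhibition is measured as reduced NADH fluorescence generation from FDH coupling to formaldehyde release. Truncated KDM5BΔAP at 200 nM final acts on H3K4me3 peptide (12.5 µM in substrate mix) in pH 7.5 HEPES buffer with Tween-20, 30 min, room temperature.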
SNCA viab count: reduces viability of HEK-293 SNCA reporter cells; HEK-293-SNCA-luc viability, GF-AFC fluorescence, 24 h; Potency, µM (series often up to 57.1 µM), for inactives: at the highest dose activity change, negative = cytotoxicity, most hits filed as cytotoxic; 0.12% of 150,000 active; AID 1671193;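 further: potency means the concentration at half of the fitted maximal effect; 0% = DMSO-treated cells and -100% = medium-only wells without cells; nearly all actives have a fitted effect of over 30% in size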
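HEK-293-SNCA-luc cells (1500/well) plated 24 h, then exposed 24 h to a dilution series; GF-AFC added 30 min at 37C, fluorescence 405/540 nm; normalised to medium-only and DMSO wells, Hill fit.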
IP6K1 inh: IP6K1 kinase inhibition. Q92551. IP6K1 kinase, ADP-Glo luminescence, 2 h; stronger effect = lower value. activity change, % (series mostly up to about 58 µM). 0.81% of 140,000 active; in the data active means activity change below about -25%; further: on the % scale 0 is the no-effect control and ±100 the full control effect
Target sequence (Q92551 whole entry, looked up): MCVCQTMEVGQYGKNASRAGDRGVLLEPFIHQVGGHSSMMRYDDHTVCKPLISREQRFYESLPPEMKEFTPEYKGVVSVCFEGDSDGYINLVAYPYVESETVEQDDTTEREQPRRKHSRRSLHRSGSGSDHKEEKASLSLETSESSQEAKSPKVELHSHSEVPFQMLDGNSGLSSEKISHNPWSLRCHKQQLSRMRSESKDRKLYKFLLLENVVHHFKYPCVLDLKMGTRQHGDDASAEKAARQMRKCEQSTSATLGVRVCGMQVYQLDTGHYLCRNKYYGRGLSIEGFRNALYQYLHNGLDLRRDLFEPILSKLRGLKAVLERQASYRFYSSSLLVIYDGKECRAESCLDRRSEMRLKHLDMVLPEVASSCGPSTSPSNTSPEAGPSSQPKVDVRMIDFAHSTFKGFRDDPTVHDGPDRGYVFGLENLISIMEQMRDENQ
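ADP-Glo luminescence measures ADP made by human IP6K1 during a 2 h RT reaction with ATP/IP6 (mix at 1.3 mM/130 uM); top library doses 57.5 and 19.1 uM final.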
* marks the source's active call; other numbers are inactive results; i = inactive; ? = inconclusive; nt = no result given; [ ] = dose if it differs, or a comment. Unless noted, the call rests on the fitted dose curve; in most records, active means well fitted curve in the direction sought with a large enough effect; inconclusive means small, poorly fitted or top-dose-only effect, or another doubt; inactive means no such curve, though single readings can be large; an effect the other way counts as inactive or inconclusive.

SMILES	SNCA expr inhib	KDM5B inh	SNCA viab count	IP6K1 inh
CC(=O)Nc1ccc(NC(=O)c2c(C)oc3ccn(Cc4ccc(F)cc4)c(=O)c23)cc1	-22.9%	28.2µM*	-16.2%	12.1
CC1(C)Cc2sc3c(=O)n(Cc4ccc(Br)cc4)cnc3c2CO1	nt	i	nt	nt
COc1ccccc1CCC(=O)NC(C)C(=O)N1CCN(c2ccccn2)CC1 (stereo not drawn)	0.1%	25.1µM*	3.8%	4.6
Cc1ccc(-c2cc3c(=O)n(CC(O)c4ccc(C)c(C)c4)ccn3n2)c(C)c1 (stereo not drawn)	-21.4%	35.5µM*	-9.7%	0.4
O=c1ncn(Cc2ccccc2)c2ccc(NCCOc3ccccc3)nc12	-11.4%[87.6 µM]	35.5µM*	1.8%[87.6 µM]	-2.7
C[C@@H](NC(=O)C[C@@H]1c2nc(-c3cccnc3)sc2C[C@@H]2[C@](C)(CO)[C@H](O)CC[C@]21C)c1ccccc1	-3.1%	31.6µM*	-6.4%	-4.4
Cc1ccc([S+](=O)([O-])c2nnn3c2nc(NCc2ccncc2)c2ccccc23)cc1	-13.2%	?	5.7%	-2.5
CCCCCCSc1nc2c(c(=O)[nH]c(=O)n2C)n1CC(O)COc1ccc(Cl)cc1 (stereo not drawn)	nt	i	nt	nt
COCCN(C)C[C@@H]1CN(c2cc(C)c3ccc(SC)cc3n2)C[C@@H]1CO	-11.8%	28.2µM*	?	4.8
Cc1cccc(NC(=O)Cc2csc(COc3cccc(C)c3)n2)c1	16.0%	i	4.4%	-22.1
COc1cccc(C2(c3cccc(OC)c3)CC2C(=O)O)c1 (stereo not drawn)	nt	i	nt	nt
COc1ccc(OC2CCN(C(C)=O)CC2)c(C(=O)NCCc2c(C)n[nH]c2C)c1	-22.1%	28.2µM*	1.7%	-2.2
CN(CCNC(=O)C1CCN(c2nc3cccnc3s2)CC1)C1CCCCC1	nt	i	nt	nt
CCCc1c(C(=O)OCC)[nH]c2c1C(=O)CC(c1ccc(CC)cc1)C2 (stereo not drawn)	nt	i	nt	nt
NC(=O)C1CCN(c2cc(-c3noc([C@@H]4CCCN4Cc4cccnc4)n3)ccn2)CC1	29.5%[87.6 µM]	39.8µM*	-4.0%[87.6 µM]	16.6
CC1(CNc2ccccc2)COc2ccc(C(=O)NCCOc3ccccc3)cc2N1 (stereo not drawn)	-2.1%[87.6 µM]	28.2µM*	-26.5%[87.6 µM]	-12.3
Cc1cccc(CN2CCCC3(CCN(c4cc(C)c5ccccc5n4)C3)C2=O)c1 (stereo not drawn)	-5.4%	28.2µM*	-22.1%	15.2
O=C(CCC(=O)c1ccc(F)cc1)OCc1cccc([N+](=O)[O-])c1	nt	i	nt	nt
Cc1cccc(NC(=O)CCN2CCN(Cc3cccc4ccccc34)CC2)c1	nt	i	nt	nt
Cc1noc(C)c1-c1cc2cc(CN(C)C)oc2c(Nc2ccn(C)n2)n1	38.8%[87.6 µM]	i	3.7%[87.6 µM]	-3.0
CCOc1nccnc1NC1CCN(C(=O)c2ccc(C)s2)CC1	-10.8%	28.2µM*	3.7%	-7.7
CCCCn1nc(C(=O)Nc2nc3c(C)cccc3s2)c2ccccc2c1=O	nt	i	nt	nt
O=C(Oc1ccc(Cl)cc1)c1ccc2ncsc2c1	nt	i	nt	nt
COc1ccc(OC)c(NC(=O)c2c(C)oc3ccn(Cc4cccc(F)c4)c(=O)c23)c1	-11.9%	25.1µM*	-15.3%	5.8
CCC(NC(=O)c1cc(OC)ccc1OC1CCN(C(C)=O)CC1)c1ccc(F)cc1 (stereo not drawn)	-1.1%	28.2µM*	7.2%	-5.7
SMILES	SNCA expr inhib	KDM5B inh	SNCA viab count	IP6K1 inh
CC(C)CN1CCC[C@H]1c1nc(-c2ccnc(NS(C)(=O)=O)c2)no1	?	35.5µM*	-7.7%[87.6 µM]	3.3
Cc1ccc(Nc2ccnc(N3CCC(NC(=O)c4cccc(Cl)c4)CC3)n2)cc1	-29.0%	nt	-7.7%	-11.3
COc1ccc(NC(=O)C2CC(=O)Nc3nc4ccccc4n32)c(OC)c1 (stereo not drawn)	nt	i	nt	nt
CC(NC(=O)COc1ccccc1)C(=O)N1CCN(c2ccccn2)CC1 (stereo not drawn)	4.6%	22.4µM*	-0.1%	-0.9
COC[C@@H]1CN(C(=O)c2cccc3[nH]ccc23)C[C@H]1c1nc(C)no1	4.8%	20µM*	0.4%	-6.4
COc1ccc(CN2CCNc3cnc(OCc4cccnc4)cc3C2)cc1	-19.8%[87.6 µM]	28.2µM*	-0.6%[87.6 µM]	-16.0
CC1(CNc2ccccc2)COc2ccc(C(=O)NCCN3CCOCC3)cc2N1 (stereo not drawn)	-18.1%[87.6 µM]	i	13.4%[87.6 µM]	-2.2
COc1ccc(N2CC(c3noc(-c4ccc(N(C)C)cc4)n3)CC2=O)cc1 (stereo not drawn)	4.6%	35.5µM*	8.3%	4.6
Cn1c(CNC(=O)C2(Cc3ccccc3)CCCCC(=O)N2)nc2ccccc21 (stereo not drawn)	2.9%	17.8µM*	-13.4%	0.0
Cc1ccc(-c2cc3c(=O)n(CCNC(=O)c4cc(Cl)ccc4F)ccn3n2)c(C)c1	32.0%	?	1.8%	-2.0
Cc1cc(C(=O)N2CCCC(C(=O)Nc3cccc(-c4cc5ccccc5[nH]4)c3)C2)nn1C (stereo not drawn)	?	31.6µM*	?	11.0
CCOC(=O)/C=C/c1cccc(C(C)=O)c1	nt	i	nt	nt
COc1ccc([C@@H](NC(=O)c2ccc3nccn3c2)C2CC(O)C2)cn1 (stereo partly drawn)	-4.5%	20µM*	5.8%	16.0
Cc1cc(-c2nc3ccncc3[nH]2)c(C)[nH]1	74.0%[87.6 µM]	31.6µM*	4.2%[87.6 µM]	-3.5
O=C(Cc1ccc(Cl)cc1Cl)N1CCN(c2ccccc2O)CC1	nt	i	nt	nt
O=C(c1cccc(F)c1)N1CCN(c2nnc3ccc(Cl)cn23)CC1	2.8%	14.1µM*	-0.7%	17.7
O=C(COc1ccccc1)N1CCNc2cnc(Nc3cccc(F)c3)nc2C1	7.6%[87.6 µM]	35.5µM*	-12.6%[87.6 µM]	-7.4
CSc1ccc(-c2cccc(CN3CCC(NC(=O)c4ccc(C(F)(F)F)cc4)CC3)c2)cc1	nt	nt	nt	5.3
COc1cn(CC(=O)Nc2ccc(C)cc2)c(CN2CCN(C(C)=O)CC2)cc1=O	nt	i	nt	nt
COc1cccc(CC(=O)NC(C)C(=O)N2CCN(c3ccccn3)CC2)c1 (stereo not drawn)	1.8%	25.1µM*	7.1%	29.9
COc1ccc(CNC(=O)c2noc(-c3ccc4c(c3)OCO4)n2)cc1	100.3%	28.2µM*	13.4%	-0.6
Cc1noc(C)c1-c1cc2cc(CN(C)C)oc2c(Nc2cccc([S+](C)(=O)[O-])c2)n1	11.1%[87.6 µM]	31.6µM*	-8.6%[87.6 µM]	-4.4
Cn1c2c(c3ccccc31)CN(C(=O)Nc1cccc(Br)c1)CC2	-23.0%	?	3.7%	-1.5
COc1ccc(-c2cc(C[C@@H]3CC[C@H](O)[C@@H](CNC4CCOCC4)O3)no2)cc1	-11.8%[87.6 µM]	i	-13.3%[87.6 µM]	4.1
Cc1ccc(NC(=O)C2(c3ccc4c(c3)OC(F)(F)O4)CC2)nc1-c1cccc(C(=O)O)c1	0.0764µM*	nt	?	-4.2
